We go through 40 molecules from PubChem BioAssay (Tox21).

Each structure is given as a SMILES string. “And” between values parts separate entries of the source, which are not always exact repeats. Equal values may be shown once. Records with an inconclusive call do not appear. Where a call stands in place of a potency, no number is given. The source made the active and inactive calls. Calls come from the whole dose curve.
Potency is the fitted concentration of half-maximal effect.

For this test, the target named is Peroxisome proliferator-activated receptor gamma (Homo sapiens) (UniProt P37231). Nature of the test: qHTS assay to identify small molecule antagonists of the peroxisome proliferator-activated receptor gamma (PPARg) signaling pathway (AID 743191). Note: nearly all actives have a fitted effect of over 30% in size. The following applies: HEK293H PPARg-UAS-bla, beta-lactamase ratio, antagonist, 17 h; series mostly up to 62.6 µM. An excerpt: U.S. Tox21 Program National Center for Advancing Translational Sciences [NCATS] NIH Chemical Genomics Center [NCGC] U.S. Environmental Protection Agency [EPA] National Institutes of Environmental Health Sciences [NIEHS] National Toxicology Program [NTP] U.S. Food and Drug Administration [FDA] Tox21 Assay Overview: The peroxisome proliferator-activated receptors (PPARs) are lipid-activated transcription factors of the nuclear receptor superfamily with three distinct subtypes namely PPAR alpha, PPAR delta (also called PPAR beta) and PPAR gamma (PPARg). All these subtypes heterodimerize with Retinoid X receptor (RXR) and these heterodimers regulate transcription of various genes. PPAR-gamma receptor (glitazone receptor) is involved in the regulation of glucose and lipid metabolism. To identify the compounds that inhibit PPAR-gamma signaling, GeneBLAzer PPAR gamma UAS-bla HEK293H cell line (Invitrogen, Carlsbad, CA, USA) containing a beta-lactamase reporter gene under control of an Upstream Activator Sequence (UAS) was used to screen the Tox21 compound library.
Peroxisome proliferator-activated receptor gamma (Homo sapiens), sequence (P37231 whole entry, looked up): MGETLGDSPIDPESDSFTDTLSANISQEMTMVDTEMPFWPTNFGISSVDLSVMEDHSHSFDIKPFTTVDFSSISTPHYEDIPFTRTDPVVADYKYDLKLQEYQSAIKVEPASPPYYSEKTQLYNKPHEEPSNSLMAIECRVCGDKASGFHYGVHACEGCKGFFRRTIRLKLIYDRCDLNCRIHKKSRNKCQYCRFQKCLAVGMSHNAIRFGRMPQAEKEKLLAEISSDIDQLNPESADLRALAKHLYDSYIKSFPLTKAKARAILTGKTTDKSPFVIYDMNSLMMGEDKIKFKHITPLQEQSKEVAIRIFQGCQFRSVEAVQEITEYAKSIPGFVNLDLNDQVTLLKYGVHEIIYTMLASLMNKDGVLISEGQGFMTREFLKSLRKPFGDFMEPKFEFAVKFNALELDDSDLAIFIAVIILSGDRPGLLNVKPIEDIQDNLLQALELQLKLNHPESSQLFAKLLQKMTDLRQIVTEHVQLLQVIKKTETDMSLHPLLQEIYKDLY
Tox21 Assay Protocol Summary: PPARg-bla cells were dispensed at 3000 cells/6uL/well in 1536-well black wall/clear bottom plates using a Multidrop Combi (Thermo Fisher Scientific, Waltham, MA) dispenser. After the assay plates were incubated at 37C and 5% CO2 for 5 h, 23 nL of compounds dissolved in DMSO, positive controls or DMSO only was transferred to the assay plate by a Pintool station (Kalypsys, San Diego, CA). The assay plates were incubated at 37C for 17 h. After 1 uL of LiveBLAzerTM B/G FRET substrate was added using a Bioraptr Flying Reagent Dispenser (FRD) workstation (Beckman Coulter, Indianapolis, IN, USA), the plates were incubated at room temperature for 1 h, and fluorescence intensity was measured by an Envision plate reader (PerkinElmer, Shelton, CT).
A general note: In qHTS, concentration-response curves come from the screen itself.
`Cc1c([N+](=O)[O-])c(C)c([N+](=O)[O-])c(C(C)(C)C)c1[N+](=O)[O-]`: the Potency result is “inactive”.
As to `CC(C)N(C(=O)CCl)c1ccccc1`, the Potency was 3.89 µM (active) and 3.47 µM (active).
Take `CCOP(=O)(OCC)Oc1nc(Cl)c(Cl)cc1Cl`: the Potency is 1.37 µM (active).
With `C#CC1(O)CCCCC1`, the Potency result is “inactive”.
With `COC(=O)c1cc(Oc2ccc(Cl)cc2Cl)ccc1[N+](=O)[O-]`, the Potency was 43.6 µM (active).
For `O=S(=O)(O)F`, the Potency result was “inactive”.
Take `C=CCBr`: the Potency result is “inactive”.
Turning to `CCNS(=O)(=O)C(F)(F)C(F)(F)C(F)(F)C(F)(F)C(F)(F)C(F)(F)C(F)(F)C(F)(F)F`, the Potency entry is “inactive”.
Consider `O=P(Cl)(Cl)Cl`, for which the Potency entry is “inactive”.
As for `CNC(=O)/C=C(\C)OP(=O)(OC)OC`, the Potency result was “inactive”.
In the case of `Cc1c([N+](=O)[O-])cc2c(c1[N+](=O)[O-])C(C)(C)CC2(C)C` it was “inactive”; in that of `Clc1ccc(C(Cl)(Cl)Cl)cc1Cl`, “inactive”; in that of `O=S1(=O)OCC2C(CO1)C1(Cl)C(Cl)=C(Cl)C2(Cl)C1(Cl)Cl` (stereo not given), “inactive”.
Turning to `CC1(C)C(C=C(Cl)Cl)C1C(=O)OC(C#N)c1ccc(F)c(Oc2ccccc2)c1` (stereo not given), the Potency entry was “inactive”.
In the case of `O=c1c2ccccc2c(=O)c2c1cc(Cl)c1[nH]c3c([nH]c12)c(Cl)cc1c(=O)c2ccccc2c(=O)c13` it was “inactive”; in that of `Nc1nc(N)nc(Cl)n1`, “inactive”.
To `COc1ccc(Cc2nccc3cc(OC)c(OC)cc23)cc1OC` belongs “inactive”.
In the case of `COC(=O)C(C)N(C(=O)c1ccco1)c1c(C)cccc1C` (stereo not given), the Potency result was “inactive”.
As for `COP(=O)(OC)O/C(=C\Cl)c1cc(Cl)c(Cl)cc1Cl`, the Potency is 4.9 µM (active).
With `O=C(Cl)c1ccccc1F`, the Potency result was “inactive”.
In the case of `COP(=O)(OC)Oc1ccc([N+](=O)[O-])cc1` it was 17.4 µM (active).
For the molecule `CCNc1nc(NC(C)C(C)C)nc(SC)n1` (stereo not given), the Potency entry was “inactive”.
Consider `CCOP(=S)(NC(C)C)Oc1ccccc1C(=O)OC(C)C` (stereo not given), for which the Potency entry is “inactive”.
With `CC(C)Br`, the Potency entry is “inactive”.
For `CCN(CC)CCN1C(=O)CN=C(c2ccccc2F)c2cc(Cl)ccc21`, the Potency result was “inactive”.
On to `BrCC(Br)(Br)Br`, for which the Potency result is “inactive”.
Take `CCCCN(CCCC)C(=S)[S-].CCCCN(CCCC)C(=S)[S-].[Ni+2]`: the Potency result was “inactive”.
In the case of `c1cc[n+]2c(c1)-c1cccc[n+]1CC2` it was “inactive”; in that of `Brc1ccc(Oc2ccc(Br)cc2Br)c(Br)c1`, “inactive”; in that of `C=CC(=C)C`, “inactive”.
For the molecule `NC(=O)C(Cl)Cl`, the Potency entry was “inactive”.
Take `O=[N+]([O-])c1ccc(Cl)c(Cl)c1Cl`: the Potency result was “inactive”.
As to `C#CCO`, the Potency entry was “inactive”.
In the case of `CN1[C@@H]2CC[C@H]1CC(O)C2` (stereo not given in full) it was “inactive”; in that of `CCN(CC)C(=S)S`, “inactive”.
With `CCC1COC(Cn2cncn2)(c2ccc(Cl)cc2Cl)O1` (stereo not given), the Potency result was “inactive”.
For the molecule `CNC(C)(C)Cc1ccccc1`, the Potency entry was “inactive”.
With `CC(Cc1ccccc1)N(C)Cc1ccco1` (stereo not given), the Potency result was “inactive”.
With `Cc1ccn2nc(S(=O)(=O)Nc3c(F)cccc3F)nc2n1`, the Potency result is “inactive”.
In the case of `O=NN(CCO)CCO`, the Potency entry was “inactive”.
